An excerpt weighted towards active compounds, which were near 10% of everything screened.
Six1-Eya2 blk = qHTS Assay for Inhibitors of the Six1/Eya2 Interaction; Homeobox protein SIX1 (Homo sapiens) + Protein phosphatase EYA2 (Homo sapiens), …; AlphaScreen GST-Six1/His-Eya2 binding, biochemical; hits give low values; activity change, % (concentration not given with the values); hit rate 0.56% among 360,000; AID 651725, 2012; in the data active means activity change below about -65%; inconclusive means mostly about -30% to -63%; further: on the % scale 0 is the no-effect control and ±100 the full control effect
Target sequence (O00167 whole entry, looked up): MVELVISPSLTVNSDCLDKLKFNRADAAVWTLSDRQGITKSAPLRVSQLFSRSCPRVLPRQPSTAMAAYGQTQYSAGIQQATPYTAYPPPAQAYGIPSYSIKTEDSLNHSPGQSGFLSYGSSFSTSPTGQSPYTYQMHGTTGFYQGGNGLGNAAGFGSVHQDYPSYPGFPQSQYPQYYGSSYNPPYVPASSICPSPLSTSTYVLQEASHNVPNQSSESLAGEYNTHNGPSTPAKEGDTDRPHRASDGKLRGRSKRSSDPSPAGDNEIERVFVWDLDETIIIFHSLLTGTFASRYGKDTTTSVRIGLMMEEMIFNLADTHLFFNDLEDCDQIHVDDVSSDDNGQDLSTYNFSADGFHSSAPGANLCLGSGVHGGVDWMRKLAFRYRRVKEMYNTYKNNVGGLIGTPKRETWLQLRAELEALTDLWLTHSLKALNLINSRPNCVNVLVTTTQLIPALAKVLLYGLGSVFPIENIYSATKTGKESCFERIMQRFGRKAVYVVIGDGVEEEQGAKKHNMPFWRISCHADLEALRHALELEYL
Target sequence (Q15475 whole entry, looked up): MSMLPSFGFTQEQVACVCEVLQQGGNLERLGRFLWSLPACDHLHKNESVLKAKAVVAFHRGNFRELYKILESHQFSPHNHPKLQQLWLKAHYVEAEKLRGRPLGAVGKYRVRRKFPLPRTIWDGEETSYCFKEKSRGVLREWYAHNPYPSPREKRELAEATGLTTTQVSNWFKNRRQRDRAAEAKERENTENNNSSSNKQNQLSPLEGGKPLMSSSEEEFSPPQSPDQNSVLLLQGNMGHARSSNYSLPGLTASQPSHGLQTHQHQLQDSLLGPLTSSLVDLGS
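Six1/Eya2 binding was read as AlphaScreen signal after compounds were pinned into GST-Six1 plus His-tagged Eya2 (5X stock 250/500 nM) in pH 8.0 Tris/NaCl/TCEP buffer, beads added, then incubated 1 h, 37 C, dark.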
CtBP-E1A blk = qHTS Assay for Inhibitors of the CtBP/E1A Interaction | CtBP / adenovirus E1A interaction (AlphaScreen) | AlphaScreen GST-E1A/His-CtBP binding, 1536-well; hits give low values | activity change, % (concentration not given with the values) | hit rate 0.49% among 340,000; in the data active means activity change below about -65%; inconclusive means mostly about -30% to -63%; further: on the % scale 0 is the no-effect control and ±100 the full control effect
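Protein mix (5X: 125 nM each GST-E1A, His-CtBP) was incubated with pinned compound 2 h at 37 deg C in dark, in 50 mM Tris pH 8.0 buffer with 300 mM NaCl. Glutathione donor and nickel acceptor beads followed; AlphaScreen signal read after 1 h.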
HP1b binding inh = HTS for Inhibitors of HP1-beta Chromodomain Interactions with Methylated Histone Tails; Potency, µM (doses to about 114 µM), for inactives: at the highest dose activity change, negative = inhibition, most hits filed as inhibitors; hit rate 0.56% among 390,000; AlphaScreen HP1-beta / biotin-H3K9me3 peptide binding; Chromobox protein homolog 1 (Homo sapiens), P83916; further: potency means the concentration at half of the fitted maximal effect; nearly all actives have a fitted effect of over 70% in size
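AlphaScreen: HP1-beta (50 nM) preformed 30 min with biotin-H3(1-18)K9me3 peptide (50 nM) in PBS pH 7.4, 0.01% Tween-20. Compound added for 30 min at RT, then streptavidin donor/nickel chelate acceptor beads (10 ug/mL) for 30 min.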
G9a block = qHTS Assay for Inhibitors of Histone Lysine Methyltransferase G9a; AID 504332, 2011; Histone-lysine N-methyltransferase EHMT2 (Homo sapiens), Q96KQ7; Potency, µM (doses to about 102 µM), inactives show at the highest dose activity, negative = inhibition, usual class: inhibitors; G9a H3K9 monomethylation, AlphaScreen, 2 h; hit rate 8.8% among 350,000; further: potency means the concentration at half of the fitted maximal effect; on the % scale 0 is the no-effect control and ±100 the full control effect; nearly all actives have a fitted effect of over 75% in size
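Using a bead-based AlphaScreen, monomethylated H3K9 product from 2 h room-temperature reactions (G9a 20 nM, peptide 500 nM, SAM 20 uM) was detected with 0.5 ug/mL rabbit anti-H3K9me1 antibody.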
BAZ2B inh = qHTS Assay for Inhibitors of BAZ2B; Bromodomain adjacent to zinc finger domain protein 2B (Homo sapiens), Q9UIF8; AlphaScreen BAZ2B-H3K14Ac peptide displacement; Potency, µM (series often up to 114 µM), inactives show at the highest dose activity change, negative = inhibition, hits mostly inhibitors; hit rate 4.4% among 360,000; AID 504333, 2011; further: potency means the concentration at half of the fitted maximal effect; on the % scale 0 is the no-effect control and ±100 the full control effect; nearly all actives have a fitted effect of over 60% in size
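In this displacement format the biotinylated H3(5-23) peptide acetylated at Lys14 serves as ligand at 50 nM, with BAZ2B at 50 nM in PBS pH 7.4 containing 0.01% Tween-20. Donor and acceptor beads are 10 ug/mL final.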
JMJD2A Tudor = qHTS Assay for Inhibitors of JMJD2A-Tudor Domain. Lysine-specific demethylase 4A (Homo sapiens), O75164. AlphaScreen JMJD2A-Tudor / H3K4me3 peptide binding. Potency, µM (highest dose often 114 µM), inactives show top-dose activity change, negative = inhibition, usual class: inhibitors. hit rate 4.4% among 390,000. AID 504339, 2011; further: potency means the concentration at half of the fitted maximal effect; on the % scale 0 is the no-effect control and ±100 the full control effect; nearly all actives have a fitted effect of over 50% in size
* hit, by the source's call; ? = inconclusive; · = no result given; ! = not confirmed by another sample; [ ] = dose if it differs, or a comment. Unless noted, the call rests on the fitted dose curve; in most records, active means well fitted inhibition curve with a large enough effect; inconclusive means small, poorly fitted or top-dose-only effect; inactive means no such curve, though single readings can be large or run the other way.

SMILES	Six1-Eya2 blk	CtBP-E1A blk	HP1b binding inh	G9a block	BAZ2B inh	JMJD2A Tudor
C[N+](C)(C)c1ccccc1	-5	6	17%	20µM*	-13%	?
CN[C@@H](CC(C)C)C(=O)N[C@@H]1C(=O)N[C@H](CC(N)=O)C(=O)N[C@@H]2C(=O)N[C@H]3C(=O)N[C@H](C(=O)N[C@H](C(=O)O)c4cc(O)cc(O)c4-c4cc3ccc4O)[C@H](O)c3ccc(c(Cl)c3)Oc3cc2cc(c3O[C@H]2O[C@@H](CO)[C@@H](O)[C@@H](O)[C@@H]2O[C@@H]2C[C@](C)(N)[C@H](O)[C@H](C)O2)Oc2ccc(cc2Cl)[C@@H]1O	·	·	·	-1%[12.7 µM]	·	·
Clc1cccc(CNCCc2ccc3c(c2)OCO3)c1	-4	1	?	45µM*	79µM*	28µM*
CN(CC(=O)Nc1cccc(F)c1)CC(=O)Nc1cccc(S(=O)(=O)N(C)c2ccccc2)c1	-2	-3	40µM*	·	·	0.89µM*
CCN1/C(=C\C=C\C2=[N+](CC)c3ccccc3C2(C)C)C(C)(C)c2ccccc21	?	?	?	?	11µM*	?
Fc1ccccc1CNCCc1c[nH]c2ccccc12	-14	-6	?	?	56µM*	45µM*
c1ccc(CN2CCCC3(CCNCC3)C2)cc1	·	·	·	-1%[12.7 µM]	·	·
Cn1c(C(=O)NCCOc2ccccc2Cl)cc(=O)n(C)c1=O	-3	-5	53%	-11%[59 µM]	-22%	-23%
CCOc1cc2[nH]c(=O)n(CCCC(=O)N3CCN(c4cccc(Cl)c4)CC3)c(=O)c2cc1OCC	·	·	-8%	-4%[59 µM]	-22%	?
CC[C@@]1(O)C(=O)OCc2c1cc1n(c2=O)Cc2cc3ccccc3nc2-1	·	·	16%	45µM*!	-3%	-17%
COc1cc(/C=N/NC(=O)c2cnccn2)cc(OC)c1OC	-10	1	-7%	?	-6%	9%
Nc1cc(Cl)c2nonc2c1[N+](=O)[O-]	-12	-1	42%	32µM*	13%	-13%
C=C1C(O)C2OC3(CCC(/C=C/C(C)C4CC(C)=CC5(OC(CC(C)(O)C(=O)O)CCC5O)O4)O3)CCC2OC1C(O)CC(C)C1OC2(CCCCO2)CCC1C (stereo not drawn)	·	·	·	27%[2.33 µM]	·	·
Nc1ncnc2c1ncn2[C@@H]1O[C@@H]2CO[P@](=O)(S)O[C@H]2[C@H]1O	·	·	·	9%[59 µM]	·	·
C=CCSc1nc2c(c(-c3ccsc3)c1C#N)CN(C)CC2	-7	-14	-3%	16µM*	-36%	-32%
c1ccc2c(c1)OC[C@@H](C1=NCCN1)O2	·	·	·	8%[21.5 µM]	·	·
Cc1cc(/C=C2\C(=O)NC(=O)N(c3ccc(Cl)cc3)C2=O)c(C)n1-c1cccc(C(=O)O)c1	-22	-11	-3%	-6%[2.33 µM]	-39%	?
CO[C@@H](C)[C@](O)(C(=O)OCC1=CCN2CC[C@@H](O)[C@H]12)C(C)C	·	·	·	25%[21.5 µM]	·	·
c1coc(CNCCc2c[nH]c3ccccc23)c1	-10	-7	16%	·	?	-26%
c1cc2c(c(N3CCNCC3)c1)OCCO2	·	·	·	16%[59 µM]	·	·
O=C1NC(=O)[C@]2(Cc3ccccc3N3CCN(c4ccccc4)CC32)C(=O)N1c1ccccc1 (stereo partly drawn)	-18	-11	14%	3.2µM*	-31%	?
N#CC(C#N)=Cc1cc(O)c(O)c(O)c1	·	·	·	8.9µM*	·	·
CCCN1CCCC(c2cccc(O)c2)C1 (stereo not drawn)	·	·	·	-16%[12.7 µM]	·	·
CC1=CC(C)C2C(=O)N(CCC[N+](C)(C)C)C(=O)C2C1 (stereo not drawn)	12	1	20%	?	-23%	-4%
C=CCN1CC[C@]23CCCCC2[C@H]1Cc1ccc(O)cc13 (stereo partly drawn)	·	·	·	23%[12.7 µM]	·	·
SMILES	Six1-Eya2 blk	CtBP-E1A blk	HP1b binding inh	G9a block	BAZ2B inh	JMJD2A Tudor
C/C(CC(=O)Nc1cc(C)ccn1)=N\NC(=O)c1ccncc1	-5	-17	25%	?	?	-1%
C/C=C1/C[C@@H](C)[C@@](C)(O)C(=O)OCC2=CCN3CC[C@@H](OC1=O)[C@@H]23	·	·	22%	·	·	-19%
[O]=[Cr](=[O])([OH])[O][Cr](=[O])(=[O])[OH]	·	·	·	1%[59 µM]	·	·
Cc1cccc(N2C(=O)NC(=O)/C(=C\c3ccc(N4CCOCC4)cc3)C2=O)c1	0	6	?	?	-13%	-5%
COc1cc2c(c(OC)c1OC)-c1ccc(OC)c(=O)cc1[C@H](NC(C)=O)CC2	·	·	·	13%[21.5 µM]	·	·
O=C1NC(=O)N(c2ccccc2)C(=O)/C1=C/c1ccc(Sc2ccccc2)o1	-4	1	0%	10µM*	50µM*	56µM*
CCOC(=O)c1c(C)[nH]c(C)c1S(=O)(=O)N1CCC(C(=O)N2CCN(c3ccc(Cl)cc3)CC2)CC1	·	·	-7%	6%[59 µM]	?	?
S=c1[nH]c2cc(Br)cnc2[nH]1	-12	-4	?	3.2µM*	-24%	20µM*
COc1ccc(CNCCc2ccc3c(c2)OCO3)cc1Br	-10	·	-15%	5µM*	50µM*	18µM*
O=C(O)[C@@H]1C[C@H]2C[C@@H](CP(=O)(O)O)CC[C@H]2CN1	·	·	46%	·	·	10%
NC(N)=NCCC[C@H](N)C(=O)O	·	·	·	54%[12.7 µM]	·	·
O=C(CSc1nc2c([nH]c3ccccc32)c(=O)n1-c1ccccc1)c1ccccc1	·	·	11%[57 µM]	12%[59 µM]	1%	?
CSC(=S)NCc1c[nH]c2ccccc12	·	·	·	1%[59 µM]	·	·
C[Se]C[C@H](N)C(=O)O	·	·	·	0.63µM*	·	·
CCCN(CCC)C1CCc2ccc(O)cc2C1 (stereo not drawn)	0	-1	41%	37%[12.7 µM]	9%	-12%
Cc1ccc(/C=C2\C(=O)NC(=S)N(c3ccc(F)cc3)C2=O)s1	-14	1	11%	6.3µM*	45µM*	-34%
C=C1C(=O)O[C@@H]2C[C@@H](C)[C@@H]3C=CC(=O)[C@@]3(C)[C@@H](O)[C@H]12	-4	-6	40%	11µM*!	1%	-14%
CCOC(=O)Nc1ccc(NCc2ccc(F)cc2)nc1N	0	?	?	1.2µM*	71µM*	56µM*

Source: PubChem (National Center for Advancing Translational Sciences (NCATS))
